Screens (PubChem BioAssay)
mHTT CaM bind – inhibitors of human mutant huntingtin-calmodulin interaction; AlphaScreen His-mHTT/GST-CaM binding, luminescence; inhibition, % at 15 µM; actives 3.6% (n = 190,000);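 also: 0% = both proteins with DMSO and 100% = one protein alone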
Pf apPOL block – Pf-apPOL DNA polymerase inhibition; AID 1794808; actives 0.25% (n = 210,000); Recombinant Pf-apPOL, molecular beacon fluorescence, 1.5 h; inhibition, % at 10 µM
Starred values were filed as active, the others as inactive; ! = repeats disagree. This is one part of a sample in which hits are shown more often than they occur. Rule as the data show it: active = inhibition above about 50%; inactive = the rest.

How did O=C(c1ccc(-c2ccsc2)nc1)N1CCCC1 do in these assays?
mHTT CaM bind: -1; Pf apPOL block: -6

How did O=C(CCCn1c(=O)[nH]c2ccsc2c1=O)N1CCc2ccccc2C1 do in these assays?
mHTT CaM bind: -4; Pf apPOL block: -3

What do the screens show for `CC(C)NCC(O)COc1ccc(C23CC4CC(CC(C4)C2)C3)cc1` (centres undefined)?
mHTT CaM bind: 100*; Pf apPOL block: -5

What do the screens show for `COc1cc(-c2nc3ccccn3c2N=Cc2cccc(OC)c2O)ccc1O`?
mHTT CaM bind: 27; Pf apPOL block: 2

What do the screens show for `O=C1CCN(CCc2ccccc2)CCN1[C@H](CSc1ccc(Br)cc1)c1ccccc1`?
mHTT CaM bind: 21; Pf apPOL block: -4

What do the screens show for `CC(C)c1ccc(N2CCC(C(=O)NC3CC3)C2=O)cc1` (centres undefined)?
mHTT CaM bind: 3; Pf apPOL block: -3

Results for CN=C(NS(=O)(=O)c1ccc(C)cc1)c1ccc(Cl)cc1 ?
mHTT CaM bind: -1; Pf apPOL block: -4

How did Cc1c(NC(=O)c2ccccc2F)cccc1-c1nc2cc(Cl)ccc2o1 do in these assays?
mHTT CaM bind: -18; Pf apPOL block: 3

How did O=C(Nc1ccc(-c2nc3ccccc3s2)c(O)c1)c1ccccc1 do in these assays?
mHTT CaM bind: -13; Pf apPOL block: 97*

Results for CC1C[N+](C)(CC(O)COc2ccc(C(C)(C)CC(C)(C)C)cc2)CC(C)O1 (centres undefined) ?
mHTT CaM bind: 52*; Pf apPOL block: -2

Results for O=C1C(N2CCOCC2)=CC(=NS(=O)(=O)c2ccc(Cl)cc2)c2ccccc21 ?
mHTT CaM bind: 64*; Pf apPOL block: -2

Results for Cn1c(=O)c(C(=O)N2CCCC2)nc2cccnc21 ?
mHTT CaM bind: 2; Pf apPOL block: 1

Results for COc1cc(C(C[N+](=O)[O-])c2c(-c3ccccc3)[nH]c3ccccc23)cc(OC)c1OC (centres undefined) ?
mHTT CaM bind: 58*; Pf apPOL block: -1

What do the screens show for `COc1ccc(CCNC(=O)Cc2ccc(OC)c(OC)c2)cc1OC`?
Pf apPOL block: -2

Results for CCC(=O)NCc1csc(C2CCN(C(=O)c3ccc(C)c(C)c3)CC2)n1 ?
mHTT CaM bind: -2; Pf apPOL block: -2

What do the screens show for `CCSC1=C(C#N)C2(CCCC2)C(C#N)=C(N)N1`?
mHTT CaM bind: 2; Pf apPOL block: 2

How did C[N+]1(CC(O)COc2ccc(C34CC5CC(CC(C5)C3)C4)cc2)CCCC1 (centres undefined) do in these assays?
mHTT CaM bind: 52*; Pf apPOL block: 2

Results for Cc1c(N=Cc2ccc(Sc3nccn3C)c([N+](=O)[O-])c2)c(=O)n(-c2ccccc2)n1C ?
mHTT CaM bind: 45; Pf apPOL block: 1

How did COc1ccc(CNC(=O)c2cnn3c2NC(c2ccccc2)CC3C(F)(F)F)cc1 (centres undefined) do in these assays?
mHTT CaM bind: 18; Pf apPOL block: 4

How did COc1cccc2sc(N3CCN(c4ccccc4)CC3)nc12 do in these assays?
mHTT CaM bind: -15; Pf apPOL block: -18

What do the screens show for `O=[N+]([O-])c1cc(Br)c2nsnc2c1N1CCCCCC1`?
mHTT CaM bind: 51*

What do the screens show for `Cc1ccccc1NC(=O)N1CCN(Cc2nc3cccnc3n2-c2ccc(F)cc2)CC1`?
mHTT CaM bind: 7; Pf apPOL block: -8

What do the screens show for `CCn1c(C2CCN(C(=O)c3ccc(Br)o3)C2)nc2cccnc21` (centres undefined)?
mHTT CaM bind: -2; Pf apPOL block: -6

How did c1ccc(C2=NN3C(C2)c2ccccc2OC3c2cccnc2)cc1 (centres undefined) do in these assays?
mHTT CaM bind: 39; Pf apPOL block: -3

How did N#C/C(=C\c1ccc(O)cc1)c1nc(C2CC2)cs1 do in these assays?
mHTT CaM bind: 23; Pf apPOL block: -2

What do the screens show for `CCN(CC)c1ccc(NC(=O)CCS(=O)(=O)c2cccc3nsnc23)c(C)c1`?
mHTT CaM bind: 17; Pf apPOL block: -2

Results for Cc1nnc(-c2ccc3ccn(CC(=O)N(C)C4CCCCC4)c3c2)o1 ?
mHTT CaM bind: -8; Pf apPOL block: 3

How did O=C(Nc1c2c(nn1-c1ccc([N+](=O)[O-])cc1)CSC2)c1ccco1 do in these assays?
mHTT CaM bind: 28; Pf apPOL block: 17

Results for CCOC(=O)N1CCN(Cc2ccc(N(C)C)cc2)CC1 ?
mHTT CaM bind: 2; Pf apPOL block: -4

Results for N#C/C(=C\c1ccc(-c2cc(Cl)cc(Cl)c2)o1)c1nn(CCO)c(N)c1C#N ?
mHTT CaM bind: 58*; Pf apPOL block: -5

How did CCOc1ccccc1NC(=O)N1CCCC1c1nc(-c2cccc(C)c2)no1 (centres undefined) do in these assays?
mHTT CaM bind: -2; Pf apPOL block: -4

Results for O=C(Nc1c2c(nn1-c1cccc(Cl)c1)CS(=O)(=O)C2)c1cccc(Cl)c1 ?
mHTT CaM bind: 3; Pf apPOL block: -5

How did CC(C)NC(=O)c1cc(Sc2ccc(F)cc2)nc2ccccc12 do in these assays?
mHTT CaM bind: 4; Pf apPOL block: 0

Results for Fc1cccc(CN2CCc3nc(Nc4ccc5c(c4)OCO5)ncc3C2)c1 ?
mHTT CaM bind: 18; Pf apPOL block: -5

What do the screens show for `CCOc1cccc(CNC(=O)C2CCc3nc(N4CCOCC4)ncc3C2)c1` (centres undefined)?
mHTT CaM bind: 2; Pf apPOL block: -7

Results for COc1cccc2cc(C(=O)Nc3cc(C)ccn3)c(=O)oc12 ?
mHTT CaM bind: 0; Pf apPOL block: -3

How did O=C(CCN1CCCCC1)Nc1c(-c2ccccc2)c2cc(Br)ccc2[nH]c1=O do in these assays?
mHTT CaM bind: 99*; Pf apPOL block: -9

Results for O=C(NC1CCc2[nH]c3ccc(Br)cc3c2C1)C1CC=CCC1 (centres undefined) ?
mHTT CaM bind: 98*; Pf apPOL block: -8

How did Cc1ccc2nc(NC(=O)CSc3ccc(NC(=O)C4CC4)nn3)sc2c1 do in these assays?
mHTT CaM bind: -6; Pf apPOL block: 5

How did CNC(=O)c1cc(Nc2nnc(-c3ccc(OC)cc3)c3ccccc23)ccc1OC do in these assays?
mHTT CaM bind: 50; Pf apPOL block: -30

How did O=C1OCCN1C(=O)[C@H]1[C@H](c2ccc(Cl)cc2)C(c2ccccc2)=NN1c1ccccc1 do in these assays?
mHTT CaM bind: -9; Pf apPOL block: -8

How did O=C1CCCC(=O)N1c1ccc(N2CCC(O)(c3cccc(C(F)(F)F)c3)CC2)c([N+](=O)[O-])c1 do in these assays?
mHTT CaM bind: 93*; Pf apPOL block: -21

How did CCN(CC)c1ccc(CNc2ccc3c(c2)ncn3C)cc1 do in these assays?
mHTT CaM bind: 84*; Pf apPOL block: -2

Results for CC(C)CN(CC(C)C)S(=O)(=O)N1CCC(C(=O)NC2CC2)CC1 ?
mHTT CaM bind: 0; Pf apPOL block: -12

Results for CCCNC(=O)c1ccc2ncc3c(=O)n(-c4ccc(F)cc4)[nH]c3c2c1 ?
mHTT CaM bind: 12; Pf apPOL block: 0

What do the screens show for `Cc1ccc(NC(=O)N2CCC(c3nc(CCNC(=O)C4CC4)cs3)CC2)cc1Cl`?
mHTT CaM bind: 28; Pf apPOL block: -1

How did O=[N+]([O-])c1c(Cl)cc(O)c2c1C1C=CCC1C(C1CC=CCC1)N2 (centres undefined) do in these assays?
mHTT CaM bind: 80*; Pf apPOL block: 0

What do the screens show for `Cc1cc(OCC(=O)N(C)c2ccccc2)nc(N2CCC(C)CC2)n1`?
mHTT CaM bind: -5; Pf apPOL block: 2

Results for O=c1nc2n(-c3ccc(Cl)cc3)c3ccc([N+](=O)[O-])cc3cc-2c(=O)[nH]1 ?
mHTT CaM bind: 25; Pf apPOL block: 0
